What all share (experiment): DAPPL (digital affinity profiling via proximity ligation, sequencing); 10 mM Tris-HCl pH 7.5, 50 mM NaCl, 1 mM DTT, 4% glycerol, room temperature, 30 min; GST-TFs on glutathione beads, 16-mer random dsDNA library, 0.1% formaldehyde crosslink after washing; high values mean tight binding
Experiment [1] concerns the target T1, FLI1 (Homo sapiens, UniProt Q01543 1-452).
T1 sequence: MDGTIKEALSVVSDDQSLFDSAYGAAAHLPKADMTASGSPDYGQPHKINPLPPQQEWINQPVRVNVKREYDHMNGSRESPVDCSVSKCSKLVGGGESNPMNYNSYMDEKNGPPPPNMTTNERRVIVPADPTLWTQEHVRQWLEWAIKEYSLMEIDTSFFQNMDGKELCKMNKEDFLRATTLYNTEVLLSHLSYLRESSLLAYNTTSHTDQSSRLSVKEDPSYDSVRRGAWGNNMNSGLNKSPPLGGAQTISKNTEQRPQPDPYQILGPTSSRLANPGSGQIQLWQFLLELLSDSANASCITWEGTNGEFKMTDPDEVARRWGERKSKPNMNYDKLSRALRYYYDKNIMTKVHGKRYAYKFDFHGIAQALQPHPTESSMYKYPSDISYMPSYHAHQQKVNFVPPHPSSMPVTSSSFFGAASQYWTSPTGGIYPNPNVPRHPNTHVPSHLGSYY
The settings on record: protein: recombinant; tags: N-terminal GST; dsDNA, one strand shown. The essentials:
(§1)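 In yeast, human transcription factors were expressed with a GST fusion, then pulled down on glutathione beads and given DNA barcodes. Pooled with a tag-only sample, they were exposed to 200 nmole of a 16-mer random double-stranded DNA library (Tris/NaCl/DTT/glycerol buffer, room temperature, 30 min), washed, crosslinked with 0.1% formaldehyde, proximity-ligated using BsaI/T4 ligase for 1 h at 37 °C, PCR-amplified and read on an Illumina NextSeq500. Each hexamer's frequency of reads for a factor, divided by the matching frequency for the tag-only sample, gives the binding signal.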

Experiment [2] concerns the target T2, ELK1 (Homo sapiens, UniProt P19419 1-428).
T2 sequence: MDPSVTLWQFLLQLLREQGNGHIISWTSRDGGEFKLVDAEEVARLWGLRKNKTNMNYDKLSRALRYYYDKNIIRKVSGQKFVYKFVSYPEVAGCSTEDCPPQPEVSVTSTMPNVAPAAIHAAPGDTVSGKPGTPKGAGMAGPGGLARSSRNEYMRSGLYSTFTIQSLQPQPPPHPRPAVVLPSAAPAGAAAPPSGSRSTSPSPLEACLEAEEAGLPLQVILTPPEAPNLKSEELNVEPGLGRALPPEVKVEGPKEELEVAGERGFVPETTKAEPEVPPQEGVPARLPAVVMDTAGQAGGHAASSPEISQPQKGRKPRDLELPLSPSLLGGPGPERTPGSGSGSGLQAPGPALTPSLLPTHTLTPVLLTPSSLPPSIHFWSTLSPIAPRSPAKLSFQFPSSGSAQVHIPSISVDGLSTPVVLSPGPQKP
The following applies: protein: recombinant; tags: N-terminal GST; dsDNA, one strand shown. The essentials: as §1

The target in experiment [3] is T3, GABPA (Homo sapiens, UniProt Q06546 1-454).
T3 sequence: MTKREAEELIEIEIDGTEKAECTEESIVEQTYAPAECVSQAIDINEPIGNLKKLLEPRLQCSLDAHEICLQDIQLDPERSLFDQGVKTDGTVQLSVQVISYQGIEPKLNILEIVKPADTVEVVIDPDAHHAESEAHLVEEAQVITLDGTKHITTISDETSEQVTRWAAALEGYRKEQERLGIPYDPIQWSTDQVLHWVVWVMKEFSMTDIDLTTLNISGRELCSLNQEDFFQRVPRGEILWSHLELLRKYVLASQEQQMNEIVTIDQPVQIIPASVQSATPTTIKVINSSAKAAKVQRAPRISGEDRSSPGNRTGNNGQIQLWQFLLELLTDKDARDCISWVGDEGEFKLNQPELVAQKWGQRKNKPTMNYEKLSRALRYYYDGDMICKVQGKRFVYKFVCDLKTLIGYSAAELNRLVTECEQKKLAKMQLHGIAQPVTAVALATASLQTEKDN
The settings on record: protein: recombinant; tags: N-terminal GST; dsDNA, one strand shown. The essentials:
as §1

Experiment [4] has as its target T4, ERG (Homo sapiens, UniProt P11308 1-479).
T4 sequence: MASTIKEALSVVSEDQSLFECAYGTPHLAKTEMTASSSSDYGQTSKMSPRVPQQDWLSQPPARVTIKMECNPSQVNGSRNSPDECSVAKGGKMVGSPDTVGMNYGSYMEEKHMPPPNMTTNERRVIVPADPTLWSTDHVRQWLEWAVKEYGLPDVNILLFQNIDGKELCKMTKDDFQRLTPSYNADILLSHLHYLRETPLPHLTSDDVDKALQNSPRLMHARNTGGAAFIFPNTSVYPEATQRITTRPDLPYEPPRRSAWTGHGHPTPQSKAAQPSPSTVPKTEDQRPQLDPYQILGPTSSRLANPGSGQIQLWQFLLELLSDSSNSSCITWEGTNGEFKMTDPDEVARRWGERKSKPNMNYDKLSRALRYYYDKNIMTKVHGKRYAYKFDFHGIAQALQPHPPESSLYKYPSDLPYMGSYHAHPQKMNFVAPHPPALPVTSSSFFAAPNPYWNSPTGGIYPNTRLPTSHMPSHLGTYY
The following applies: protein: recombinant; tags: N-terminal GST; dsDNA, one strand shown. The essentials:
as §1

In experiment [5] the target is ELF1 (Homo sapiens, UniProt P32519 1-619). The settings on record: protein: recombinant; tags: N-terminal GST; dsDNA, one strand shown. The essentials: as §1
Experiment [6] deals with T5, EHF (Homo sapiens, UniProt Q9NZC4 1-300).
T5 sequence: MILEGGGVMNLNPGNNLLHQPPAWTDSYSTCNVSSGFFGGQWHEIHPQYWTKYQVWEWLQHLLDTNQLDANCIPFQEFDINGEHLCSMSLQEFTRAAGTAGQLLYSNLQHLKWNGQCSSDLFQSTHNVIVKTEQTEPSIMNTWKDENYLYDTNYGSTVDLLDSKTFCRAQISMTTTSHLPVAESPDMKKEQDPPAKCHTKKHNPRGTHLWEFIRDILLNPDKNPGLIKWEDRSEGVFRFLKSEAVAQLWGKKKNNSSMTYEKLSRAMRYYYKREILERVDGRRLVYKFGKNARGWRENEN
The settings on record: protein: recombinant; tags: N-terminal GST; dsDNA, one strand shown. The essentials: as §1

Experiment [7] deals with SPI1 (Homo sapiens, UniProt P17947 1-270). The settings on record: protein: recombinant; tags: N-terminal GST; dsDNA, one strand shown. The essentials: as §1
Experiment [8] has as its target SPIB (Homo sapiens, UniProt Q01892 1-262). The following applies: protein: recombinant; tags: N-terminal GST; dsDNA, one strand shown. The essentials: as §1
Experiment [9] has as its target T6, ELK3 (Homo sapiens, UniProt P41970 1-407).
T6 sequence: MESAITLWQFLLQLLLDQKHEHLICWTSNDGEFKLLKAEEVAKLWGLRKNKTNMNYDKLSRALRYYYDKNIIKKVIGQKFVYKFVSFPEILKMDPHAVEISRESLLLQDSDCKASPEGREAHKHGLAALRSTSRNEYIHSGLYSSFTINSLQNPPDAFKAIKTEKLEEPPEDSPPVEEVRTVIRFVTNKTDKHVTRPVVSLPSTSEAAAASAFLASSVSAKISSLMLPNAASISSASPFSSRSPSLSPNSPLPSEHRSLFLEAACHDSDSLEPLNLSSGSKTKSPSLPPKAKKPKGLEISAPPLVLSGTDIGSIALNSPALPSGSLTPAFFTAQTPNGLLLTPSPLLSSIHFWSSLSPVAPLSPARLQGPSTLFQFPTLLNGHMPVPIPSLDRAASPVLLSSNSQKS
The settings on record: protein: recombinant; tags: N-terminal GST; dsDNA, one strand shown. The essentials:
as §1

Experiment [10] concerns the target T7, FEV (Homo sapiens, UniProt Q99581 1-238).
T7 sequence: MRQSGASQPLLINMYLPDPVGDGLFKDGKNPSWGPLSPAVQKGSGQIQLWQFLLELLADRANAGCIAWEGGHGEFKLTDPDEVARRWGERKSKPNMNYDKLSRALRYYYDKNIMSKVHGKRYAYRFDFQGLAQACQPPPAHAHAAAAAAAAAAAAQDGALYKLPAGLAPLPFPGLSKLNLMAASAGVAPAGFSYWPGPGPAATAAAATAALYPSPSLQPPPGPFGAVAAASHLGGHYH
The settings on record: protein: recombinant; tags: N-terminal GST; dsDNA, one strand shown. The essentials: as §1

Experiment [11] addresses ETV5 (Homo sapiens, UniProt P41161 1-510). The settings on record: protein: recombinant; tags: N-terminal GST; dsDNA, one strand shown. The essentials: as §1
The target in experiment [12] is HSF1 (Homo sapiens, UniProt Q00613 1-529). The settings on record: protein: recombinant; tags: N-terminal GST; chain copies: 3; dsDNA, one strand shown. The essentials: as §1
Experiment [13] addresses T8, SPIC (Homo sapiens, UniProt Q8N5J4 1-248).
T8 sequence: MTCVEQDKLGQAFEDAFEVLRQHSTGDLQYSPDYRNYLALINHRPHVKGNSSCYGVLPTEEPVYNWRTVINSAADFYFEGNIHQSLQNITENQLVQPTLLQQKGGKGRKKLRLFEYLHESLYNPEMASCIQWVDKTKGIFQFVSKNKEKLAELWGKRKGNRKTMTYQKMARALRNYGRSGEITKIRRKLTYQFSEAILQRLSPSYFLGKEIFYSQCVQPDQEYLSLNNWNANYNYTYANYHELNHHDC
The following applies: protein: recombinant; tags: N-terminal GST; dsDNA, one strand shown. The essentials: as §1

The target of experiment [14] is ELF4 (Homo sapiens, UniProt Q99607 1-663). The settings on record: protein: recombinant; tags: N-terminal GST; dsDNA, one strand shown. The essentials: as §1
For experiment [15], the target named is T9, ELK4 (Homo sapiens, UniProt P28324-2 1-405).
T9 sequence: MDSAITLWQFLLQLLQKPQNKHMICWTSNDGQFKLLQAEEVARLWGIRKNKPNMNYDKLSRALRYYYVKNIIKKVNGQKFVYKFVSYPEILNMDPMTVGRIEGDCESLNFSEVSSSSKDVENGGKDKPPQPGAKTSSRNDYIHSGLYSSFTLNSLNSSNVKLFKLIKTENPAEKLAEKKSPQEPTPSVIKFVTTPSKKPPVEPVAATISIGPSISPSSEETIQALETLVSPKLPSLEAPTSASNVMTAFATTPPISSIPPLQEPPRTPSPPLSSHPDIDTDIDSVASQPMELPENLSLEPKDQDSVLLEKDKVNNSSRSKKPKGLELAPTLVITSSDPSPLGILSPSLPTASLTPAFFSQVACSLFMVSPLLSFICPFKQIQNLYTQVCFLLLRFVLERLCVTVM
The settings on record: protein: recombinant; tags: N-terminal GST; dsDNA, one strand shown. The essentials: as §1

Experiment [16] has as its target T10, ETV2 (Homo sapiens, UniProt O00321 1-342).
T10 sequence: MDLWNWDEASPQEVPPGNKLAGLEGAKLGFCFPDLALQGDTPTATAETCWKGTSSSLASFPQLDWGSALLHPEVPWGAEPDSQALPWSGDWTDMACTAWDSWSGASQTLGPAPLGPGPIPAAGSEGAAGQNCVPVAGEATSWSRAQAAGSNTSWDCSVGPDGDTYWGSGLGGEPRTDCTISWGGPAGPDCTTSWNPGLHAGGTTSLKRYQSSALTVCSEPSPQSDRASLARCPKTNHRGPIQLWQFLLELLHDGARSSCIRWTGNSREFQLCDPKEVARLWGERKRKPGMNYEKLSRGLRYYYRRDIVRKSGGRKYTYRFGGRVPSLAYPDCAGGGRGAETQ
The following applies: protein: recombinant; tags: N-terminal GST; dsDNA, one strand shown. The essentials:
as §1

Experiment [17] has as its target T11, ELF3 (Homo sapiens, UniProt P78545 1-371).
T11 sequence: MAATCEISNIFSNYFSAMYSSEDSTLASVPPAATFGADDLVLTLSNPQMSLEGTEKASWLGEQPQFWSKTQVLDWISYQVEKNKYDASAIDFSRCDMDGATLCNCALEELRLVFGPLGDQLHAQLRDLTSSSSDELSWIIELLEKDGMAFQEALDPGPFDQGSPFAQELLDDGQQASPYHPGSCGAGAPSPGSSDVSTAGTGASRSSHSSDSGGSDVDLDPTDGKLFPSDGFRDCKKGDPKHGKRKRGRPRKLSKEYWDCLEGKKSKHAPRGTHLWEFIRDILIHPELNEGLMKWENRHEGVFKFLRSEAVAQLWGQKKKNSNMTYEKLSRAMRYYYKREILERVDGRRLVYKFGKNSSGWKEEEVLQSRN
The settings on record: protein: recombinant; tags: N-terminal GST; dsDNA, one strand shown. The essentials:
as §1

Experiment [18] deals with CRX (Homo sapiens, UniProt O43186 1-299). The settings on record: protein: recombinant; tags: N-terminal GST; dsDNA, one strand shown. The essentials:
as §1

For experiment [19], the target named is ETV1 (Homo sapiens, UniProt P50549 1-477). The settings on record: protein: recombinant; tags: N-terminal GST; dsDNA, one strand shown. The essentials: as §1
ETV1, sequence (P50549 whole entry): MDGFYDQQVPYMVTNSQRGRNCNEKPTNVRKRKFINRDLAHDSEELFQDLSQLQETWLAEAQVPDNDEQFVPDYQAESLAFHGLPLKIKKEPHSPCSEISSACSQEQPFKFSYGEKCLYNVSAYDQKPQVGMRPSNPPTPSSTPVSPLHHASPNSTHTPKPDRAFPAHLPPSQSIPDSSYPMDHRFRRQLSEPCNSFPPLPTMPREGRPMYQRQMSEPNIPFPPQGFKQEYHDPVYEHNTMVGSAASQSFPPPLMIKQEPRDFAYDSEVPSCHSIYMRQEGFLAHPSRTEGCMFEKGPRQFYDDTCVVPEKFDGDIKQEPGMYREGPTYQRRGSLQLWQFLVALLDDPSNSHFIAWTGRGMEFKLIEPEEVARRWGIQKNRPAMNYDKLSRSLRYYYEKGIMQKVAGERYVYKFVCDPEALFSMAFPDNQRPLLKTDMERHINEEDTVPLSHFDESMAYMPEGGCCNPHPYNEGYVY

ELF1, sequence (P32519 whole entry): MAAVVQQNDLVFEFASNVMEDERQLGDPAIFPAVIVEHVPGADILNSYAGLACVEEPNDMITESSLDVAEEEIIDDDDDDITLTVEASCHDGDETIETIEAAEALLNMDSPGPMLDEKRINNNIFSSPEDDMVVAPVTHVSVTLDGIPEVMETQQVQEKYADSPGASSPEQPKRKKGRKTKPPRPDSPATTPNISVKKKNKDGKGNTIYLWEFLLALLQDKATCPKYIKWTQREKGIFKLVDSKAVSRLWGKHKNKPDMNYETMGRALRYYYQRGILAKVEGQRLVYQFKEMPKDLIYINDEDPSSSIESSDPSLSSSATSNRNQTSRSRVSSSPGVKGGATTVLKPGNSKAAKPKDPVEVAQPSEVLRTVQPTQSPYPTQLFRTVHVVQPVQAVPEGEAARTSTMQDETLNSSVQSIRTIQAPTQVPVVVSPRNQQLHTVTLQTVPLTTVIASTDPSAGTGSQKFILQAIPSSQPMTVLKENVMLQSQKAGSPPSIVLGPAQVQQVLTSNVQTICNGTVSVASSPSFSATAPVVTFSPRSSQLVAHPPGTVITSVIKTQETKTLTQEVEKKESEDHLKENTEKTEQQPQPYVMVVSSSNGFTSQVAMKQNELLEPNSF
ETV5, sequence (P41161 whole entry): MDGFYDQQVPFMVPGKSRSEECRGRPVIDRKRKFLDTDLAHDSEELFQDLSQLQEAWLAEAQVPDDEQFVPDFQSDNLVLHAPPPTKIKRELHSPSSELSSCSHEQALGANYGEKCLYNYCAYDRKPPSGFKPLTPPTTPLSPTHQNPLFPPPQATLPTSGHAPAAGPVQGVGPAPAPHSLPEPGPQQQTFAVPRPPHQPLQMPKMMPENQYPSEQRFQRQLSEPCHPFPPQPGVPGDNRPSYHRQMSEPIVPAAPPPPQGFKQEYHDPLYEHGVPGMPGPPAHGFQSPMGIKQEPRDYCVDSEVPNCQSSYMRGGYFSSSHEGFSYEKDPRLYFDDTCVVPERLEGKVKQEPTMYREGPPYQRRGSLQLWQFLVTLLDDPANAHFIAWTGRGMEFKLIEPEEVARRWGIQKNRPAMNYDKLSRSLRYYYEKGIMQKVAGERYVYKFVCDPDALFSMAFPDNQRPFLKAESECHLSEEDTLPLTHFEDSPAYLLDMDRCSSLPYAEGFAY
ELF4, sequence (Q99607 whole entry): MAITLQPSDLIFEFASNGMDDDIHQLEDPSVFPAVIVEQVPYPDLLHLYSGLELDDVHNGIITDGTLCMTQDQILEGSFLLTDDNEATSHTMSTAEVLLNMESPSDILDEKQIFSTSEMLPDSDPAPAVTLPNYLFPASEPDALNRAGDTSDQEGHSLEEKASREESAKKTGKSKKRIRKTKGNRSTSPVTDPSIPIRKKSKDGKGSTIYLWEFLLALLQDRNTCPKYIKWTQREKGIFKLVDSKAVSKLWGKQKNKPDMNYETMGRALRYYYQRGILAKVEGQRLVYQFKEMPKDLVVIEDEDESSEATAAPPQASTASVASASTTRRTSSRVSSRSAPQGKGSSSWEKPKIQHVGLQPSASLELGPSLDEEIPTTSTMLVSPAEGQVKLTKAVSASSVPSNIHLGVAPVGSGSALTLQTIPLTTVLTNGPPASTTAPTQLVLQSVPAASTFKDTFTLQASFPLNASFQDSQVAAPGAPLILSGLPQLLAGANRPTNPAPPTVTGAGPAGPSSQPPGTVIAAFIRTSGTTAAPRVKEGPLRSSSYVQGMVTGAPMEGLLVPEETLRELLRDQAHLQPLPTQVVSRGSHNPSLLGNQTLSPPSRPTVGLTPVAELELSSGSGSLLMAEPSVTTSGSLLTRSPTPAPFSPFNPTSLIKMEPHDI
CRX, sequence (O43186 whole entry): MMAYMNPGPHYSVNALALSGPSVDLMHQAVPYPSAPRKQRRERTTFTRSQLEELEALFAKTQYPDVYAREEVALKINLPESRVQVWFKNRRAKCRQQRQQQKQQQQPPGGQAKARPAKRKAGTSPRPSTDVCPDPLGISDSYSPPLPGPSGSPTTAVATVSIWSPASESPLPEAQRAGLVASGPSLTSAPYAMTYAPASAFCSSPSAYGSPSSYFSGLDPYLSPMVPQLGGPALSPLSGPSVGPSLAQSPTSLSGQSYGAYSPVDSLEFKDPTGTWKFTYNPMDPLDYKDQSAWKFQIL
HSF1, sequence (Q00613 whole entry): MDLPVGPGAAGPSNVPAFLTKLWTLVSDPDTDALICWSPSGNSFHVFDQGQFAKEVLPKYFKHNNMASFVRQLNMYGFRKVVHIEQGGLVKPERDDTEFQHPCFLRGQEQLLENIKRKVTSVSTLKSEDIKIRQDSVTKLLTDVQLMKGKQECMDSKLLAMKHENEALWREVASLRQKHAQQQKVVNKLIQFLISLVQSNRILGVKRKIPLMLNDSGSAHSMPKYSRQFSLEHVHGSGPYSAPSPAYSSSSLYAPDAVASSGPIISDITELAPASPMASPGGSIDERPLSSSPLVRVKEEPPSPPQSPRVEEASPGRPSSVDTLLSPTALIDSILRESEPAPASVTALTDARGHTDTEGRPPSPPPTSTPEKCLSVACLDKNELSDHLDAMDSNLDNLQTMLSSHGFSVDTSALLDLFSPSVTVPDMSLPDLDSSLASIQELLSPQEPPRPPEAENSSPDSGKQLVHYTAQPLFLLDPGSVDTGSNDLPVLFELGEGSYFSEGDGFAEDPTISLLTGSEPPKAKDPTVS
SPIB, sequence (Q01892 whole entry): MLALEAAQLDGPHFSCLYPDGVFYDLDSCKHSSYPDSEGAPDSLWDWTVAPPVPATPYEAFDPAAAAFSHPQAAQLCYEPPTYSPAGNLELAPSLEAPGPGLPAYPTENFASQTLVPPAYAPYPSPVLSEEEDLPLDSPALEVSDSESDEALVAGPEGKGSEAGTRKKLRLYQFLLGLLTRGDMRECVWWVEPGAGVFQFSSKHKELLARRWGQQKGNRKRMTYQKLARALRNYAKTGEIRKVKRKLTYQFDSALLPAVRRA

Turning to TGTTAC, the binding signal in experiment [1] is 1.49 fold enrichment (6-mer frequency, TF over GST control); in experiment [2], 1.55 fold enrichment (6-mer frequency, TF over GST control); in experiment [3], 1.39 fold enrichment (6-mer frequency, TF over GST control); in experiment [4] it was 1.49 fold enrichment (6-mer frequency, TF over GST control); in experiment [5], 1.43 fold enrichment (6-mer frequency, TF over GST control); in experiment [6], 1.53 fold enrichment (6-mer frequency, TF over GST control). The binding signal in experiment [7] was 1.36 fold enrichment (6-mer frequency, TF over GST control); in experiment [8], 1.43 fold enrichment (6-mer frequency, TF over GST control); in experiment [9], 1.53 fold enrichment (6-mer frequency, TF over GST control); in [10], 1.4 fold enrichment (6-mer frequency, TF over GST control); in experiment [11] it was 1.47 fold enrichment (6-mer frequency, TF over GST control); in experiment [12], 1.12 fold enrichment (6-mer frequency, TF over GST control). For the same sequence, the binding signal in experiment [13] was 1.42 fold enrichment (6-mer frequency, TF over GST control); in experiment [14], 1.47 fold enrichment (6-mer frequency, TF over GST control); in experiment [15] it was 1.51 fold enrichment (6-mer frequency, TF over GST control); in experiment [16] it was 1.58 fold enrichment (6-mer frequency, TF over GST control); in experiment [17], 1.39 fold enrichment (6-mer frequency, TF over GST control); in experiment [18], 1.19 fold enrichment (6-mer frequency, TF over GST control). In addition, the binding signal in experiment [19] is 1.4 fold enrichment (6-mer frequency, TF over GST control).
